# Hit rate of the full screen: of about 200,000 compounds, about 5,100 (2.5%) were called active.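 Rule for the calls: active = activation above the screen-wide mean activation plus 3 SD (cut at about 130% in these data); inactive = the rest.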 For the sample, actives were picked, then their nearest neighbours and some compounds at random.
# Assay: STAT1 signaling activators, primary screen, cell-based, HTS, luciferase reporter (AID 932);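 note: raw ratio to IFN-gamma control signal so 100% means no change and 0% no light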
# Details: NIH 3T3 STAT1-luciferase reporter, IFN-gamma, luminescence; at 5.5 µM; hits give high values; 100% = IFN-gamma alone, no compound
row,Structure (SMILES),activation (% of control)
1,COc1ccc(Cc2nnc(NC(=O)c3cc(OC)c(OC)c(OC)c3)s2)cc1OC,89.1% (inactive)
2,COc1ccc(C(=O)NCc2nnc(SCCOc3ccccc3)n2C)cc1,102% (inactive)
3,Cc1ccc(/C=N/NC(=O)Cn2ccc(C(F)(F)F)n2)o1,94.7% (inactive)
4,O=C(Nc1ccc(Cl)cc1)C1c2cccc[n+]2CC(=O)N1Cc1ccc2c(c1)OCO2 (centres undefined),101% (inactive)
5,O=C(CSc1nnc(C2CC2)n1Cc1ccccc1)Nc1cccnc1Cl,96.9% (inactive)
6,COc1ccc(-c2csc(Cc3nc(O)cs3)n2)cc1,221% (active)
7,CC(OC(=O)CNS(=O)(=O)/C=C/c1ccccc1)C(=O)Nc1ccc(S(=O)(=O)N2CCCC2)cc1 (centres undefined),89% (inactive)
8,CN(C)c1ccc(C=NCCc2ccc(S(N)(=O)=O)cc2)cc1,101% (inactive)
9,COc1ccc(C(=O)/C=C/Nc2ccccn2)cc1,23.6% (inactive)
10,Cc1csc(NC(=O)Nc2ccccc2[N+](=O)[O-])n1,133% (active)
11,CNC(=O)/C(C#N)=C/c1c(F)cccc1Cl,82.9% (inactive)
12,O=C(O)c1ccc2c(c1)C(=O)N(c1ccc(/C=C/C(=O)c3ccccc3)cc1)C2=O,99.8% (inactive)
13,CCCCOC(=O)c1[nH]c(C)c(C(=O)OC)c1C,134% (active)
14,C#CCOCCOCCOCCNc1nc(N2CCN(C(=O)C(Cc3ccc(O)cc3)n3cc(C(N)CC(C)C)nn3)CC2)nc(N2CCN(C(=O)C(Cc3ccc(O)cc3)n3cc(C(N)C(C)CC)nn3)CC2)n1 (centres undefined),109% (inactive)
15,CCOc1ccc(C(C)=O)cc1COC(=O)c1cnc(Cl)c(Cl)c1,101% (inactive)
16,COCCOC(=O)c1c(C)oc2cc(Br)c(OCC(N)=O)cc12,94.5% (inactive)
17,Cc1ccc(C(=O)OCc2nc(N)nc(Nc3ccccc3C)n2)cc1,96.8% (inactive)
18,COc1cccc(C(=O)Nc2ccc(NC(=O)c3ccco3)cn2)c1,108% (inactive)
19,COc1ccc(/C=C/C(=O)Nc2ccc(C34CC5CC(CC(O)(C5)C3)C4)cc2)cc1OC,141% (active)
20,CN(C(=O)COc1ncnc2c1cnn2-c1ccccc1)C1CCCCC1,94.4% (inactive)
21,COc1ccc(-n2cnc3cc(NCc4ccco4)ccc32)cc1,137% (active)
22,O=C(CSc1nnc(-c2ccco2)n1Cc1ccccc1)NC(=O)NCc1ccco1,101% (inactive)
23,CC(=O)c1sc(NC(=O)c2cccc3ccccc23)nc1C,114% (inactive)
24,Cc1ccc(NC(=O)c2cc(-c3ccc(C)o3)nc3ccccc23)nc1,91.3% (inactive)
25,COc1ccc(CCNC(=O)c2ccco2)cc1,109% (inactive)
26,CSc1ccc(/C=N\NC(=O)COc2ccc(Cl)cc2Br)cc1,103% (inactive)

row,Structure (SMILES),activation (% of control)
1,O=C(CSc1nnc2ccc(-c3ccncc3)nn12)N1CCCCC1,95.3% (inactive)
2,Cc1ccc(-n2cc3ccc([N+](=O)[O-])cc3n2)cc1,123% (inactive)
3,CCc1nnc(NC(=O)c2cccc(S(=O)(=O)N(C)c3ccc(OC)cc3)c2)s1,86.1% (inactive)
4,Cc1nc(Cl)c2oc3ccccc3c2n1,103% (inactive)
5,COc1cc(/C=N/N=C(\N)c2nonc2N)cc(OC)c1OC,102% (inactive)
6,COc1cccc(CC2(CO)CCCN(CC3=Cc4cc(OC)ccc4OC3)C2)c1 (centres undefined),92% (inactive)
7,COCCCNC(=O)Cn1cc(/C=C(\C#N)C(=O)N2CCN(c3ccccc3)CC2)c2ccccc21,96.8% (inactive)
8,c1n[nH]c(NCc2ccc3c(c2)OCO3)n1,89.7% (inactive)
9,N/C(=N\OC(=O)CC1CCCCC1)c1ccccc1,116% (inactive)
10,c1ccc(CSc2nnc(-c3ccco3)c(-c3ccco3)n2)cc1,97.8% (inactive)
11,O=C(COc1ccccc1[N+](=O)[O-])NC1CC1,92.9% (inactive)
12,COc1ccccc1Nc1ncnc2c1oc1ccccc12,137% (active)
13,O=C(CSc1cccc[n+]1[O-])NCCCc1ccccc1,91.9% (inactive)
14,CC(=NCC1CCCO1)c1c(O)[nH]c(=O)[nH]c1=O (centres undefined),106% (inactive)
15,COc1ccc(CCNC(=O)CN(c2ccccc2)S(C)(=O)=O)cc1,98% (inactive)
16,Cn1cc(/C=C/c2nc3ccccc3c(=O)n2-c2cccc([N+](=O)[O-])c2)c2ccccc21,85.4% (inactive)
17,CCCc1cc(-c2nc(-c3ccc(C)cc3)cs2)ccn1,99.8% (inactive)
18,Cc1c(C(=O)Nc2ccccc2)sc2nc3n(c(=O)c12)CCCCC3,130% (active)
19,CN(C)/C=C(/C(=O)c1ccc(F)cc1)S(=O)(=O)c1ccc(F)cc1,106% (inactive)
20,O=C(Nc1ccc(Oc2ccccc2)cc1)c1ccco1,132% (active)
21,Cc1c(C(N)=O)sc2ncn(CCOc3ccccc3)c(=O)c12,116% (inactive)
22,COc1ccc(-c2cn3ccsc3n2)cc1,135% (active)
23,CCN(CC)C(=O)CSc1nc2ccccc2o1,110% (inactive)
24,Cc1ccc(C(=O)Nc2cccc3ncccc23)cc1[N+](=O)[O-],106% (inactive)
25,CCSc1sc(CC)cc1C=O,107% (inactive)
26,O=C(Cc1csc(Nc2nc(=S)[nH]c3ccccc23)n1)NCCCN1CCN(c2cccc(Cl)c2)CC1,90.9% (inactive)

row,Structure (SMILES),activation (% of control)
1,Cc1cc(NC(=O)CSc2nnc(Nc3ccccc3F)s2)no1,102% (inactive)
2,COc1ccc(/C=N/Nc2nc3ccccc3c(=O)[nH]2)cc1,155% (active)
3,Cc1ccnc(NC(=O)c2ccc(Cl)c([N+](=O)[O-])c2)c1,95.8% (inactive)
4,O=C(CC1CCCCC1)NCc1ccco1,108% (inactive)
5,COc1ccc(-c2nc3n(c2Br)CCC3)cc1,131% (active)
6,COc1ccccc1Cn1c(C)nnc1-c1cnn(C)c1N,93.2% (inactive)
7,CC(C)c1nc(CNC(=O)CC2C(=O)NCCN2Cc2ccoc2)cs1 (centres undefined),101% (inactive)
8,O=C1CN(C(=O)COC(=O)c2cnc(Cl)c(Cl)c2)c2ccccc2N1,92.8% (inactive)
9,CCc1nc(Nc2ccc3nccnc3c2)c2oc3ccccc3c2n1,98.2% (inactive)
10,CC(/C=N/NC(=O)c1cc(-c2ccc3ccccc3c2)n[nH]1)=C\c1ccco1,131% (active)
11,CCc1nnc(NC(=O)CSc2nc(SC)ns2)s1,101% (inactive)
12,COc1cc(OC)cc(-c2nc(=S)n3ccsc3n2)c1,108% (inactive)
13,O=C(Nc1ccc(C(=O)O)cc1)/C(=C/c1ccc([N+](=O)[O-])cc1)NC(=O)c1ccccc1,94.6% (inactive)
14,Cc1cccc(N=Nc2c(O)[nH]c3ccc(F)cc23)c1,161% (active)
15,Cc1nc2sc(C(=O)c3ccccc3)c(N)c2c2c1CCCC2,113% (inactive)
16,CCOc1cc(/C=N/O)ccc1OCc1ccccc1F,104% (inactive)
17,Cc1nc(N2CCCCC2)sc1C=O,96.9% (inactive)
18,CC(=O)c1ccc(NC(=O)c2ccc3c(Cl)c4c(nc3c2)CCCC4)cc1,113% (inactive)
19,COc1cccc(CC2(CO)CCN(Cc3cnc(-c4cccc(C)c4)nc3)CC2)c1,99.5% (inactive)
20,O=C(COC(=O)Cn1cnc2ccccc21)Nc1cccc2c1C(=O)c1ccccc1C2=O,104% (inactive)
21,CC(C)C(O)C1CCN(Cc2nc(Cc3ccccc3Cl)no2)CC1 (centres undefined),105% (inactive)
22,CC(=O)c1cnc(-c2ccccc2)s1,116% (inactive)
23,O=C(NC(=S)Nc1cccc(-c2ccc(CO)o2)c1)c1cccs1,93.4% (inactive)
24,Cc1nc(-c2ccccc2)sc1C(=O)/C=C/N(C)C,147% (active)
25,COc1cccc(OC)c1C(=O)Nc1ccc(N2CCCCC2)cc1,103% (inactive)
26,Cc1c(C(=O)Nc2cccc(-c3nnc4n3CCCCC4)c2)oc2ccccc12,104% (inactive)

row,Structure (SMILES),activation (% of control)
1,COc1ccc(-c2cc(C(=O)NC(Cc3c[nH]c4ccccc34)C(=O)O)c(C)o2)cc1OC (centres undefined),93.3% (inactive)
2,COc1cc(/C=N/n2c(C)n[nH]c2=S)ccc1OCc1ccccc1,144% (active)
3,Cc1ccccc1NCC(=O)N/N=C\c1ccc([N+](=O)[O-])s1,92.7% (inactive)
4,Cc1ccccc1NC(=O)NC1(C(=O)N2CCCC2)CCCCC1,99% (inactive)
5,COc1ccc(/C=N/Nc2nc3ccccc3o2)cc1OC,153% (active)
6,CCn1c(/C=C/c2ccc([N+](=O)[O-])o2)nc2ccccc2c1=O,182% (active)
7,O=C(CCSc1ccccc1)N1CCN(c2ccccc2F)CC1,135% (active)
8,O=C(c1cnn2ccccc12)N1CCc2ccccc21,136% (active)
9,Cc1cccc(C(=O)c2cccc(C)c2)c1,103% (inactive)
10,O=C(Nc1ccc(Br)cn1)c1ccc([N+](=O)[O-])o1,108% (inactive)
11,COc1ccc(C=Nc2cccc3ncccc23)cc1,99.7% (inactive)
12,O=C(NCCCn1ccnc1)c1cc(-c2ccccc2)on1,161% (active)
13,CNC(=S)Nc1ccc([N+](=O)[O-])cc1,96.9% (inactive)
14,CCOC(=O)c1ccc(NC2Nc3cc(C)nn3S2)cc1 (centres undefined),102% (inactive)
15,CC(C)(C)C1CCC(=NNC(=O)c2cc(-c3ccccc3)n[nH]2)CC1 (centres undefined),113% (inactive)
16,COc1ccc2nc(Nc3nc4cc5c(cc4s3)OCCO5)sc2c1,114% (inactive)
17,Cc1cc(C)c2nc(NC(=O)C3CCCO3)sc2c1 (centres undefined),151% (active)
18,CC(=O)c1cccc(NC(=O)Nc2ccc(C)cc2)c1,118% (inactive)
19,COc1ccc(-c2ccc(CCC(=O)O)n2-c2ccc(O)cc2)cc1,101% (inactive)
20,C=C(C)C(=O)Nc1cccc(C(C)=O)c1,102% (inactive)
21,Cc1ccc(NC(=O)c2csc3c2CCCC3)cc1,176% (active)
22,Cc1ccc(SCCN2C(=O)NC(C)(C)C2=O)cc1,103% (inactive)
23,Cc1ccc(OCc2nnc(SC3CCc4ccccc4C3=O)n2C)cc1 (centres undefined),105% (inactive)
24,CCOc1ccc(NC(=O)CN(C)CC(=O)NC(C)c2ccccc2)cc1OCC (centres undefined),99.4% (inactive)
25,CCOC(=O)CNC(=O)c1nn(-c2cccc(OC)c2)c(=O)c2ccccc12,130% (active)
26,CN(Cc1ccccc1)C(=O)CCc1ccccc1,104% (inactive)
